Columns and labels:
Assay in all cases: DAPPL (digital affinity profiling via proximity ligation, sequencing); 10 mM Tris-HCl pH 7.5, 50 mM NaCl, 1 mM DTT, 4% glycerol, room temperature, 30 min; GST-TFs on glutathione beads, 16-mer random dsDNA library, 0.1% formaldehyde crosslink after washing; high values mean tight binding
Settings in all cases: protein: recombinant; tags: N-terminal GST; dsDNA, one strand shown
FEV = target: T1, FEV (Homo sapiens, UniProt Q99581 1-238)
T1 sequence: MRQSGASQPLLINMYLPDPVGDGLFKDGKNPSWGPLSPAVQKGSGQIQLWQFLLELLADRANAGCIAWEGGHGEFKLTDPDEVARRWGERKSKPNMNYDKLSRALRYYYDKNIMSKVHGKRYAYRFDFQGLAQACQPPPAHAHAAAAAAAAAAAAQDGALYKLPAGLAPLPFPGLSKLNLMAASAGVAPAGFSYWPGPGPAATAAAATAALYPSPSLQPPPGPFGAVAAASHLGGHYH
Outline: (§1)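 Sequencing on an Illumina NextSeq500 followed washing, crosslinking with 0.1% formaldehyde, proximity ligation (BsaI/T4 ligase, 1 h, 37 °C) and PCR amplification of pools that had been incubated for 30 min at room temperature with 200 nmole of a random double-stranded 16-mer DNA library in Tris/NaCl/DTT/glycerol buffer. Each pool held DNA-barcoded human transcription factors, expressed in yeast as GST fusions and captured on glutathione beads, plus a tag-only sample. Binding signal is a hexamer's read frequency for a factor divided by its frequency in the tag-only sample.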

ETV5 = ETV5 (Homo sapiens, UniProt P41161 1-510)
Chain of ETV5 (P41161 whole entry): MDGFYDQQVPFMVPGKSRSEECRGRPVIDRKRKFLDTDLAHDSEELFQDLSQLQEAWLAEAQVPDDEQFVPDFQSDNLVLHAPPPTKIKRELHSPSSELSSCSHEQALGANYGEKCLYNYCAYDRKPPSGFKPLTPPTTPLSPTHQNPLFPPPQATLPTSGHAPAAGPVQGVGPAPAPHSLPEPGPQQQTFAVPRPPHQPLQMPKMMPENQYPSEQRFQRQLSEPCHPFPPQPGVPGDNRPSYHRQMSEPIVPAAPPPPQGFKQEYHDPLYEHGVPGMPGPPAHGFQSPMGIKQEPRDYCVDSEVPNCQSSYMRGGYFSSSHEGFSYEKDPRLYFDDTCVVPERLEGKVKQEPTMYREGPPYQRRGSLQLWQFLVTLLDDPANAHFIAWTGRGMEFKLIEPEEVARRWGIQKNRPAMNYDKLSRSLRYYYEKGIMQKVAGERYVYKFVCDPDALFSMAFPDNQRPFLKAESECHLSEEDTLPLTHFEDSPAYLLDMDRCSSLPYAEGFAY
Outline: as §1

SPIC = target: T2, SPIC (Homo sapiens, UniProt Q8N5J4 1-248)
T2 sequence: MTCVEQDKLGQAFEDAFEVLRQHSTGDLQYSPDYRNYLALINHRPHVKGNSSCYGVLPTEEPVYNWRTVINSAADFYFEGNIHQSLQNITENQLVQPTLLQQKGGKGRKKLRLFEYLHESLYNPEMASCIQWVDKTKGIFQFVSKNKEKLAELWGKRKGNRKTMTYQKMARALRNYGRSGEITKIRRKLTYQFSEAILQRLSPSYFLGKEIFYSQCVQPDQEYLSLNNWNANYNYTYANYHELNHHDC
Outline: as §1

ELF4 = ELF4 (Homo sapiens, UniProt Q99607 1-663)
Chain of ELF4 (Q99607 whole entry): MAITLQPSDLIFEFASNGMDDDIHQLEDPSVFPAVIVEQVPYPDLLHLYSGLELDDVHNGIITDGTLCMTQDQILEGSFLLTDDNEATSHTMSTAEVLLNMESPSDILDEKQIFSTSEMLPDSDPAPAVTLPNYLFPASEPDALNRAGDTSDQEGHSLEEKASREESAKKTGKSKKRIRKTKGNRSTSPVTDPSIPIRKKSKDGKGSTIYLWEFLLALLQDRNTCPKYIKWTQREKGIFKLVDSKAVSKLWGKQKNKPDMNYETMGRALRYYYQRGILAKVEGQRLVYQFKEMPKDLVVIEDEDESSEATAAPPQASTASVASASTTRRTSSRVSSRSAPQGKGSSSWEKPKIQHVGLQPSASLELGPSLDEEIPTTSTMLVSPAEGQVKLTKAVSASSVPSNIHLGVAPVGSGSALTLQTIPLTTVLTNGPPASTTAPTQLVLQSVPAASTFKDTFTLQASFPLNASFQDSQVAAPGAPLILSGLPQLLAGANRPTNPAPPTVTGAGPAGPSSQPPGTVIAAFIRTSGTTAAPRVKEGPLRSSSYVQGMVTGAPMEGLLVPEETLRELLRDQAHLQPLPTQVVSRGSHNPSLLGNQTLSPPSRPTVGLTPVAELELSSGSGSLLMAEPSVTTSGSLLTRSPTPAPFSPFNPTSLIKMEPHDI
Outline: as §1

ELK4 = target: T3, ELK4 (Homo sapiens, UniProt P28324-2 1-405)
T3 sequence: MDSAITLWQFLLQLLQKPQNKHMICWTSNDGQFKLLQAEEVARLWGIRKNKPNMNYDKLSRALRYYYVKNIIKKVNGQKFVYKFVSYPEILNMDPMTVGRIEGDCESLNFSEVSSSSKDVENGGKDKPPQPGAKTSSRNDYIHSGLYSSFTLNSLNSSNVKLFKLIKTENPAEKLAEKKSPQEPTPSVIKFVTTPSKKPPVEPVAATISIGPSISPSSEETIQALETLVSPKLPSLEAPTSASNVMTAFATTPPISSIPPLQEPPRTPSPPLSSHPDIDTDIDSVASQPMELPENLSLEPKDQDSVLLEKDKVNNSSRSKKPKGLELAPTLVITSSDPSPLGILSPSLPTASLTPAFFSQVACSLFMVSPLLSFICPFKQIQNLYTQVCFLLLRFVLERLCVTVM
Outline: as §1

ETV2 = target: T4, ETV2 (Homo sapiens, UniProt O00321 1-342)
T4 sequence: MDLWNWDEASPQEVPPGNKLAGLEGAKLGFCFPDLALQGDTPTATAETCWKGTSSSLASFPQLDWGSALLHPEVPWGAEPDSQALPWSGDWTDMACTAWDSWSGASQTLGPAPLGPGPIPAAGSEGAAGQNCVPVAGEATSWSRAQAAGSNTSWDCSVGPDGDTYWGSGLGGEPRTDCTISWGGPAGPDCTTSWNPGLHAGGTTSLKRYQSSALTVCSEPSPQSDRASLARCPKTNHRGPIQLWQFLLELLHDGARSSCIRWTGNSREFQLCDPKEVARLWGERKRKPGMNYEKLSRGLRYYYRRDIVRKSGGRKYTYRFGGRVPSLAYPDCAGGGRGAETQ
Outline: as §1

ELF3 = target: T5, ELF3 (Homo sapiens, UniProt P78545 1-371)
T5 sequence: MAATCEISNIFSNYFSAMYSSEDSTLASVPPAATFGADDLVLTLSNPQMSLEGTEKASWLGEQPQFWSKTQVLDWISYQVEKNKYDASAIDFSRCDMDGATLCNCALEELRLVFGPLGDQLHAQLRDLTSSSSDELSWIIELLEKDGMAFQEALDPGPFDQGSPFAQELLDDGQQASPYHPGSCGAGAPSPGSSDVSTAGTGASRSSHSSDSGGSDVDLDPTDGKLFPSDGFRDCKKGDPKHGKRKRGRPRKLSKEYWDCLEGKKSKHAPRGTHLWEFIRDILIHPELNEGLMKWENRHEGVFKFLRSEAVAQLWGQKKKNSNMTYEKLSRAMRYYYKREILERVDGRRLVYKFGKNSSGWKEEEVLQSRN
Outline: as §1

CRX = CRX (Homo sapiens, UniProt O43186 1-299)
Chain of CRX (O43186 whole entry): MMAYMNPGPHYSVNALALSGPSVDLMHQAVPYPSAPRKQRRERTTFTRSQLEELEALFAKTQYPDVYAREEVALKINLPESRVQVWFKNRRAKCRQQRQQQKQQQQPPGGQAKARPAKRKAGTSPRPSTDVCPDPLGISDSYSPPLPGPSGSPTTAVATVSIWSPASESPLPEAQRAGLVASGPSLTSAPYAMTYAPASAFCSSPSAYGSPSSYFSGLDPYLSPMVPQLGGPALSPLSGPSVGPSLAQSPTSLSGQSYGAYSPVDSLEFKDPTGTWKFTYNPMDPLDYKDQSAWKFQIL
Outline: as §1

ETV1 = ETV1 (Homo sapiens, UniProt P50549 1-477)
Chain of ETV1 (P50549 whole entry): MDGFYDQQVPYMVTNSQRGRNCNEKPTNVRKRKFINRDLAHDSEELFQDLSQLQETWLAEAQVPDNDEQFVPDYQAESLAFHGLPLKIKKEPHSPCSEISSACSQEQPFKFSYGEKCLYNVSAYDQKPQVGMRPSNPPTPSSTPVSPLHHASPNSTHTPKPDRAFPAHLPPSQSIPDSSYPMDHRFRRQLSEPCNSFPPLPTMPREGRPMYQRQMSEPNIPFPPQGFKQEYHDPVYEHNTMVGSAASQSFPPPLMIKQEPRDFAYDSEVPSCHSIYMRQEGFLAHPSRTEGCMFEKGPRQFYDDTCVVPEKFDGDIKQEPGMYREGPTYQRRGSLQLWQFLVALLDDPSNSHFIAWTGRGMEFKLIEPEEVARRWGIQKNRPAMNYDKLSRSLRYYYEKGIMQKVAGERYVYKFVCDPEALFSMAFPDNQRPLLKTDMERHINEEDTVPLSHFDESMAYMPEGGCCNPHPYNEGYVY
Outline: as §1

ERF = target: T6, ERF (Homo sapiens, UniProt P50548 1-548)
T6 sequence: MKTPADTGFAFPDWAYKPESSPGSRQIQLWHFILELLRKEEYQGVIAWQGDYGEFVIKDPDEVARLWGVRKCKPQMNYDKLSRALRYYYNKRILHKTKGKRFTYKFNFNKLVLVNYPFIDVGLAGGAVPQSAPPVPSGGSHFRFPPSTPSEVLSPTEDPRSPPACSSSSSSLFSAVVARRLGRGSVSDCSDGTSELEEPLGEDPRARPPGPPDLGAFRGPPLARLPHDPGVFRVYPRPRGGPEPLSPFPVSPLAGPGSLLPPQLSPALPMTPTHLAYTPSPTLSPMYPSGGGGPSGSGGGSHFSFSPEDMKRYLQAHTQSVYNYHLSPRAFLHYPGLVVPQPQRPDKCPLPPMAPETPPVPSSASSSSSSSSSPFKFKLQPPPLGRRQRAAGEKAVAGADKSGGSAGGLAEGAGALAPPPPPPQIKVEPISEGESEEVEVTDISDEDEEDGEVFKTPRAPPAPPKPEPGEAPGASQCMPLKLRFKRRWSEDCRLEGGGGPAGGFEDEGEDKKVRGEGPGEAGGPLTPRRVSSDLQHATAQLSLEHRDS
Outline: as §1

ETV3L = target: T7, ETV3L (Homo sapiens, UniProt Q6ZN32 1-361)
T7 sequence: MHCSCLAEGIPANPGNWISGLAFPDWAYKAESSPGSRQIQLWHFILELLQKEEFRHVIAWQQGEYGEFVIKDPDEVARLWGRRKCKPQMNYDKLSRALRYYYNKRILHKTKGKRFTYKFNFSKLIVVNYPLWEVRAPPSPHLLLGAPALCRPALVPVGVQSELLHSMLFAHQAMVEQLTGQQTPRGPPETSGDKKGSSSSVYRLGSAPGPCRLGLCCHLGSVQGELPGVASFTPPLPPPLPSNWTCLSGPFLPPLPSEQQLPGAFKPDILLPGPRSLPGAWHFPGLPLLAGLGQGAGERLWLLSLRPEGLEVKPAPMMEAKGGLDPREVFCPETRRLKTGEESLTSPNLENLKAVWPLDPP
Outline: as §1

ETS2 = target: T8, ETS2 (Homo sapiens, UniProt P15036 1-469)
T8 sequence: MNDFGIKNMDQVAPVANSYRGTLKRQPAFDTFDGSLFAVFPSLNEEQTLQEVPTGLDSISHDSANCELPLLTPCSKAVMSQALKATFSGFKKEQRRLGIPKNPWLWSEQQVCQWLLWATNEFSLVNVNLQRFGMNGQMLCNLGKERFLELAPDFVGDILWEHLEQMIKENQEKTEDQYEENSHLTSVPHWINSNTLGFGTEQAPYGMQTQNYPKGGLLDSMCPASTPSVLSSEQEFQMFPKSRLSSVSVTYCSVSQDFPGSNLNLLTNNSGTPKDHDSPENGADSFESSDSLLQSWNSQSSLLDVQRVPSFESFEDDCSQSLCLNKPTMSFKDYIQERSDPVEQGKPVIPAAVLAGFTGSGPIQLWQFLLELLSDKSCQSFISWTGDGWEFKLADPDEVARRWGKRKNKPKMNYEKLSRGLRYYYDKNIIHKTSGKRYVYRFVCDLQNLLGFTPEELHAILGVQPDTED
Outline: as §1

SPDEF = target: T9, SPDEF (Homo sapiens, UniProt O95238 1-335)
T9 sequence: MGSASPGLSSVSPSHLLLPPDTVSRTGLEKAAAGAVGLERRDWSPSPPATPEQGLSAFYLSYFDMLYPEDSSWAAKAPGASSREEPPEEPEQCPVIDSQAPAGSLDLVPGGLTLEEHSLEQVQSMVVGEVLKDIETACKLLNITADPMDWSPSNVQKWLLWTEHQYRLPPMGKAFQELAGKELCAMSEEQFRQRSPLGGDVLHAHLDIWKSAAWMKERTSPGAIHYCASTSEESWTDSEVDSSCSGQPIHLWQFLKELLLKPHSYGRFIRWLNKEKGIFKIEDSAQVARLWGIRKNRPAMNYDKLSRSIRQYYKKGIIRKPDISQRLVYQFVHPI
Outline: as §1

ETV7 = target: T10, ETV7 (Homo sapiens, UniProt Q9Y603 1-341)
T10 sequence: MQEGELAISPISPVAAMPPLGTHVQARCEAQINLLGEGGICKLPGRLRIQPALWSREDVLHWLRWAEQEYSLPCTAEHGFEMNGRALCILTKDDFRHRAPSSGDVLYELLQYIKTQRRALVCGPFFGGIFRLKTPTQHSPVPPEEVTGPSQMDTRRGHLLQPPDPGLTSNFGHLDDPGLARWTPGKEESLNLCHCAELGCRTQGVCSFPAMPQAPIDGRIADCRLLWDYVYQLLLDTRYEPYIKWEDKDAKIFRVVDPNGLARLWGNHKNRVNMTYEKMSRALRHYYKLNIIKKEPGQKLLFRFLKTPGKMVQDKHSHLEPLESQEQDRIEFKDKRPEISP
Outline: as §1

ELF5 = target: T11, ELF5 (Homo sapiens, UniProt Q9UKW6-2 1-255)
T11 sequence: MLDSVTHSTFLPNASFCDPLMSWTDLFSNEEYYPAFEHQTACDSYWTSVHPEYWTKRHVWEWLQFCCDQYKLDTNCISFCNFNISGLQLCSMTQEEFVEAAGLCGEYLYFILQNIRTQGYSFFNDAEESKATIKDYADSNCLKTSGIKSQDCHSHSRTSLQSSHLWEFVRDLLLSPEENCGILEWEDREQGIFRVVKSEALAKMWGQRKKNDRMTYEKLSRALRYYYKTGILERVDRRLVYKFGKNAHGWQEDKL
Outline: as §1

ETV3 = target: T12, ETV3 (Homo sapiens, UniProt P41162-2 1-143)
T12 sequence: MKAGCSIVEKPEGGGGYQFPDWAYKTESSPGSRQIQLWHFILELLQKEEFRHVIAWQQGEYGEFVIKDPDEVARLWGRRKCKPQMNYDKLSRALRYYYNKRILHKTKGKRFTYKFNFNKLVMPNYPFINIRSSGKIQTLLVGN
Outline: as §1

ETV6 = ETV6 (Homo sapiens, UniProt P41212 1-452)
Chain of ETV6 (P41212 whole entry): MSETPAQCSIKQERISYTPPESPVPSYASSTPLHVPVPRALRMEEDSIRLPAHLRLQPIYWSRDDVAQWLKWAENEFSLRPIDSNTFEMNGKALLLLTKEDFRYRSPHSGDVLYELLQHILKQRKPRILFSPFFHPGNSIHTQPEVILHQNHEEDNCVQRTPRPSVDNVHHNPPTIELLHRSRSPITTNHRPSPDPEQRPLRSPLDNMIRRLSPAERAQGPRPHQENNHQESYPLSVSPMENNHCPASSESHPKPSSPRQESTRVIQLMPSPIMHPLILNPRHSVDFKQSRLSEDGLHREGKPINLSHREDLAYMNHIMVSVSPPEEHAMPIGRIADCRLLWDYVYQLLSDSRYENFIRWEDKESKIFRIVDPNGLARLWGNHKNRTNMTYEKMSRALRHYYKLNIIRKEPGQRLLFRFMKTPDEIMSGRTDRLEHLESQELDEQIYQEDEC
Outline: as §1

| Sequence | binding signal (FEV) | binding signal (ETV5) | binding signal (SPIC) | binding signal (ELF4) | binding signal (ELK4) | binding signal (ETV2) | binding signal (ELF3) | binding signal (CRX) | binding signal (ETV1) | binding signal (ERF) | binding signal (ETV3L) | binding signal (ETS2) | binding signal (SPDEF) | binding signal (ETV7) | binding signal (ELF5) | binding signal (ETV3) | binding signal (ETV6) |
| --- | --- | --- | --- | --- | --- | --- | --- | --- | --- | --- | --- | --- | --- | --- | --- | --- | --- |
| ACCCCG | 1.25 fold enrichment (6-mer frequency, TF over GST control) | 1.27 fold enrichment (6-mer frequency, TF over GST control) | 1.38 fold enrichment (6-mer frequency, TF over GST control) | 1.33 fold enrichment (6-mer frequency, TF over GST control) | 1.29 fold enrichment (6-mer frequency, TF over GST control) | 1.21 fold enrichment (6-mer frequency, TF over GST control) | 1.22 fold enrichment (6-mer frequency, TF over GST control) | 1.02 fold enrichment (6-mer frequency, TF over GST control) | 1.22 fold enrichment (6-mer frequency, TF over GST control) | 1.26 fold enrichment (6-mer frequency, TF over GST control) | 1.33 fold enrichment (6-mer frequency, TF over GST control) | 1.25 fold enrichment (6-mer frequency, TF over GST control) | 1.15 fold enrichment (6-mer frequency, TF over GST control) | 1.02 fold enrichment (6-mer frequency, TF over GST control) | 1.21 fold enrichment (6-mer frequency, TF over GST control) | 1.11 fold enrichment (6-mer frequency, TF over GST control) | 1.16 fold enrichment (6-mer frequency, TF over GST control) |
| TCCGTT | 1.71 fold enrichment (6-mer frequency, TF over GST control) | 1.49 fold enrichment (6-mer frequency, TF over GST control) | 1.62 fold enrichment (6-mer frequency, TF over GST control) | 1.25 fold enrichment (6-mer frequency, TF over GST control) | 1.48 fold enrichment (6-mer frequency, TF over GST control) | 1.44 fold enrichment (6-mer frequency, TF over GST control) | 1.35 fold enrichment (6-mer frequency, TF over GST control) | 1.13 fold enrichment (6-mer frequency, TF over GST control) | 1.36 fold enrichment (6-mer frequency, TF over GST control) | 1.53 fold enrichment (6-mer frequency, TF over GST control) | 1.46 fold enrichment (6-mer frequency, TF over GST control) | 1.54 fold enrichment (6-mer frequency, TF over GST control) | 1.74 fold enrichment (6-mer frequency, TF over GST control) | 1.41 fold enrichment (6-mer frequency, TF over GST control) | 1.66 fold enrichment (6-mer frequency, TF over GST control) | 1.58 fold enrichment (6-mer frequency, TF over GST control) | 1.49 fold enrichment (6-mer frequency, TF over GST control) |
